Results: the supplement of paper PMC8728848
Shown is part of a subset that was picked to be rich in the strongest signals.

What was measured:
Assay in all cases: glycan array binding signal (z-score within array); higher = stronger binding
Conditions in all cases: glycan notation: IUPAC condensed, linker removed
[1] = biological target: Fuc(a1-2)Gal(b1-4)Glc
Summary of the method: (§1)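 From the Consortium for Functional Glycomics database, 3228 arrays were curated, keeping only those whose protein sequence was available. Binding is given as a within-array Z-score averaged across arrays sharing a protein sequence and across linkers. Negative Z-scores can be read as non-binding.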

[2] = biological target: Fuc(a1-2)Gal(b1-4)GlcNAc(b1-2)[Fuc(a1-2)Gal(b1-4)GlcNAc(b1-4)]Man(a1-3)[Fuc(a1-2)Gal(b1-4)GlcNAc(b1-2)Man(a1-6)]Man(b1-4)GlcNAc(b1-4)GlcNAc
Summary of the method: as §1

[3] = biological target: Fuc(a1-2)Gal(b1-4)GlcNAc(b1-3)[Fuc(a1-2)Gal(b1-4)GlcNAc(b1-6)]GalNAc
Summary of the method: as §1

[4] = biological target: Fuc(a1-2)[Gal(a1-3)]Gal(b1-4)[Fuc(a1-3)]Glc
Summary of the method: as §1

[5] = biological target: Fuc(a1-2)[Gal(a1-3)]Gal(b1-4)[Fuc(a1-3)]GlcNAc(b1-3)GalNAc
Summary of the method: as §1

[6] = biological target: Fuc(a1-2)[Gal(a1-4)]Gal(b1-4)GlcNAc
Summary of the method: as §1

[7] = biological target: Fuc(a1-2)[GalNAc(a1-3)]Gal
Summary of the method: as §1

[8] = biological target: Fuc(a1-2)[GalNAc(a1-3)]Gal(b1-3)GlcNAc(b1-3)GalNAc
Summary of the method: as §1

[9] = biological target: Fuc(a1-2)[GalNAc(a1-3)]Gal(b1-4)GlcNAc
Summary of the method: as §1

[10] = biological target: Fuc(a1-2)[GalNAc(a1-3)]Gal(b1-4)GlcNAc(b1-3)Gal(b1-4)GlcNAc(b1-3)Gal(b1-4)GlcNAc
Summary of the method: as §1

[11] = biological target: Fuc(a1-2)[GalNAc(a1-3)]Gal(b1-4)GlcNAc(b1-3)GalNAc
Summary of the method: as §1

[12] = biological target: Fuc(a1-2)[GalNAc(a1-3)]Gal(b1-4)[Fuc(a1-3)]GlcNAc
Summary of the method: as §1

[13] = biological target: Fuc(a1-3)GlcNAc
Summary of the method: as §1

[14] = biological target: Fuc(a1-3)[Gal(b1-4)]GlcNAc(b1-6)GalNAc
Summary of the method: as §1

[15] = biological target: Fuc(a1-3)[Gal3S(b1-4)]GlcNAc
Summary of the method: as §1

[16] = biological target: Gal(a1-4)Gal(b1-4)GlcNAc(b1-3)Gal(b1-4)Glc
Summary of the method: as §1

[17] = biological target: Gal(b1-3)GlcNAc(b1-3)GalNAc
Summary of the method: as §1

[18] = biological target: Gal(b1-3)GlcNAc(b1-6)Gal(b1-4)GlcNAc
Summary of the method: as §1

[19] = biological target: Gal(b1-3)[Fuc(a1-4)]GlcNAc(b1-3)Gal(b1-4)GlcNAc
Summary of the method: as §1

[20] = biological target: Gal(b1-3)[Neu5Ac(a2-6)]GalNAc
Summary of the method: as §1

[21] = biological target: Gal(b1-4)GlcNAc(b1-3)Gal(b1-3)GalNAc
Summary of the method: as §1

[22] = biological target: Gal(b1-4)GlcNAc(b1-3)Gal(b1-4)GlcNAc(b1-2)Man(a1-3)[Gal(b1-4)GlcNAc(b1-3)Gal(b1-4)GlcNAc(b1-2)Man(a1-6)]Man(b1-4)GlcNAc(b1-4)[Fuc(a1-6)]GlcNAc
Summary of the method: as §1

[23] = biological target: Gal(b1-4)GlcNAc(b1-3)Gal(b1-4)GlcNAc(b1-2)[Gal(b1-4)GlcNAc(b1-3)Gal(b1-4)GlcNAc(b1-6)]Man(a1-6)[Gal(b1-4)GlcNAc(b1-3)Gal(b1-4)GlcNAc(b1-2)Man(a1-3)]Man(b1-4)GlcNAc(b1-4)GlcNAc
Summary of the method: as §1

[24] = biological target: Gal(b1-4)GlcNAc(b1-3)Gal(b1-4)GlcNAc(b1-3)Gal(b1-4)GlcNAc(b1-3)Gal(b1-4)GlcNAc(b1-2)Man(a1-3)[Gal(b1-4)GlcNAc(b1-3)Gal(b1-4)GlcNAc(b1-3)Gal(b1-4)GlcNAc(b1-3)Gal(b1-4)GlcNAc(b1-2)Man(a1-6)]Man(b1-4)GlcNAc(b1-4)[Fuc(a1-6)]GlcNAc
Summary of the method: as §1

[25] = biological target: Gal(b1-4)GlcNAc(b1-3)Gal(b1-4)GlcNAc(b1-3)Gal(b1-4)GlcNAc(b1-3)Gal(b1-4)GlcNAc(b1-3)Gal(b1-4)GlcNAc(b1-2)Man(a1-3)[Gal(b1-4)GlcNAc(b1-3)Gal(b1-4)GlcNAc(b1-3)Gal(b1-4)GlcNAc(b1-3)Gal(b1-4)GlcNAc(b1-3)Gal(b1-4)GlcNAc(b1-2)Man(a1-6)]Man(b1-4)GlcNAc(b1-4)[Fuc(a1-6)]GlcNAc
Summary of the method: as §1

[26] = biological target: Gal(b1-4)GlcNAc(b1-6)[Gal(b1-3)]GalNAc
Summary of the method: as §1

[27] = biological target: Gal3S(b1-3)GlcNAc
Summary of the method: as §1

[28] = biological target: Gal3S(b1-4)[Fuc(a1-3)]Glc6S
Summary of the method: as §1

[29] = biological target: Gal3S6S(b1-4)GlcNAc
Summary of the method: as §1

[30] = biological target: GlcNAc(b1-3)Gal(b1-4)GlcNAc(b1-3)Gal(b1-4)GlcNAc(b1-3)Gal(b1-4)GlcNAc(b1-3)Gal(b1-4)GlcNAc(b1-2)Man(a1-3)[GlcNAc(b1-3)Gal(b1-4)GlcNAc(b1-3)Gal(b1-4)GlcNAc(b1-3)Gal(b1-4)GlcNAc(b1-3)Gal(b1-4)GlcNAc(b1-2)Man(a1-6)]Man(b1-4)GlcNAc(b1-4)[Fuc(a1-6)]GlcNAc
Summary of the method: as §1

[31] = biological target: GlcNAc(b1-3)Gal(b1-4)GlcNAc(b1-6)[Gal(b1-3)]GalNAc
Summary of the method: as §1

[32] = biological target: GlcNAc(b1-3)[GlcNAc(b1-6)]GalNAc
Summary of the method: as §1

[33] = biological target: Kdn(a2-6)Gal(b1-4)GlcNAc
Summary of the method: as §1

[34] = biological target: Man(a1-2)Man(a1-3)[Man(a1-2)Man(a1-6)]Man
Summary of the method: as §1

[35] = biological target: Man(a1-2)Man(a1-6)[Man(a1-3)]Man(a1-6)[Man(a1-2)Man(a1-2)Man(a1-3)]Man
Summary of the method: as §1

[36] = biological target: Neu5Ac(a2-3)Gal(b1-3)GlcNAc(b1-3)Gal(b1-3)GlcNAc
Summary of the method: as §1

[37] = biological target: Neu5Ac(a2-3)Gal(b1-3)GlcNAc(b1-3)GalNAc
Summary of the method: as §1

[38] = biological target: Neu5Ac(a2-3)Gal(b1-3)GlcNAc(b1-4)Gal(b1-4)Glc
Summary of the method: as §1

[39] = biological target: Neu5Ac(a2-3)Gal(b1-4)GlcNAc(b1-3)Gal(b1-4)GlcNAc
Summary of the method: as §1

[40] = biological target: Neu5Ac(a2-3)Gal(b1-4)GlcNAc(b1-3)Gal(b1-4)GlcNAc(b1-3)Gal(b1-4)GlcNAc(b1-2)Man(a1-3)[Neu5Ac(a2-3)Gal(b1-4)GlcNAc(b1-3)Gal(b1-4)GlcNAc(b1-3)Gal(b1-4)GlcNAc(b1-2)Man(a1-6)]GalNAc
Summary of the method: as §1

[41] = biological target: Neu5Ac(a2-3)Gal(b1-4)[Fuc(a1-3)]GlcNAc(b1-3)GalNAc
Summary of the method: as §1

[42] = biological target: Neu5Ac(a2-6)Gal(b1-4)GlcNAc(b1-2)Man(a1-3)Man(b1-4)GlcNAc(b1-4)GlcNAc
Summary of the method: as §1

[43] = biological target: Neu5Ac(a2-6)Gal(b1-4)GlcNAc(b1-2)[Neu5Ac(a2-6)Gal(b1-4)GlcNAc(b1-6)]Man(a1-6)[Neu5Ac(a2-6)Gal(b1-4)GlcNAc(b1-2)Man(a1-3)][GlcNAc(b1-4)]Man(b1-4)GlcNAc(b1-4)GlcNAc
Summary of the method: as §1

[44] = biological target: Neu5Ac(a2-6)GalNAc
Summary of the method: as §1

[45] = biological target: Neu5Ac(a2-8)Neu5Ac(a2-3)Gal(b1-4)Glc
Summary of the method: as §1

[46] = biological target: Neu5Ac(a2-8)Neu5Ac(a2-3)Gal(b1-4)GlcNAc
Summary of the method: as §1

[47] = biological target: Neu5Ac(a2-8)Neu5Ac(a2-8)Neu5Ac(a2-3)[Gal(b1-3)GalNAc(b1-4)]Gal(b1-4)Glc
Summary of the method: as §1

[48] = biological target: Neu5Ac9Ac(a2-6)Gal(b1-4)GlcNAc
Summary of the method: as §1

[49] = biological target: Neu5Gc(a2-8)Neu5Ac(a2-3)Gal(b1-4)GlcNAc
Summary of the method: as §1

B1: CD4 (Rattus norvegicus), P05540 (protein)
chain: MCRGFSFRHLLPLLLLQLSKLLVVTQGSTSITAYKSEGESAEFSFPLNLGEESLQGELRWKAEKAPSSQSWITFSLKNQKVSVQKSTSNPKFQLSETLPLTLQIPQVSLQFAGSGNLTLTLDRGILYQEVNLVVMKVTQPDSNTLTCEVMGPTSPKMRLILKQENQEARVSRQEKVIQVQAPEAGVWQCLLSEGEEVKMDSKIQVLSKGLNSGGGSGGGTGGGDLAPQMLRELQETNAALQDVRELLRQQVKEITFLKNTVMECDACGLDRNLPPLAPLGPHPETLVKVKDAEDQLGARVGYIELDLNSGKILESFRPEERFPMMSTFKVLLCGAVLSRIDAGQEQLGRRIHYSQNDLVEYSPVTEKHLTDGMTVRELCSAAITMSDNTAANLLLTTIGGPKELTAFLHNMGDHVTRLDRWEPELNEAIPNDERDTTMPVAMATTLRKLLTGELLTLASRQQLIDWMEADKVAGPLLRSALPAGWFIADKSGAGERGSRGIIAALGPDGKPSRIVVIYTTGSQATMDERNRQIAEIGASLIKHW
glycan array binding signal (z-score) [1]: 1.27 | glycan array binding signal (z-score) [2]: 1.76 | glycan array binding signal (z-score) [3]: -0.242 | glycan array binding signal (z-score) [4]: 0.448 | glycan array binding signal (z-score) [5]: -0.228 | glycan array binding signal (z-score) [6]: 1.9 | glycan array binding signal (z-score) [7]: -0.738 | glycan array binding signal (z-score) [8]: 2.41 | glycan array binding signal (z-score) [9]: -0.98 | glycan array binding signal (z-score) [10]: 3.72 | glycan array binding signal (z-score) [11]: -0.665 | glycan array binding signal (z-score) [12]: 2.67 | glycan array binding signal (z-score) [13]: -1.59 | glycan array binding signal (z-score) [14]: 0.46 | glycan array binding signal (z-score) [15]: -0.413 | glycan array binding signal (z-score) [16]: 3.31 | glycan array binding signal (z-score) [17]: 0.109 | glycan array binding signal (z-score) [18]: -1.04 | glycan array binding signal (z-score) [19]: -0.072 | glycan array binding signal (z-score) [20]: -1.09 | glycan array binding signal (z-score) [21]: 3.12 | glycan array binding signal (z-score) [22]: 2.88 | glycan array binding signal (z-score) [23]: 2.6 | glycan array binding signal (z-score) [24]: 2.6 | glycan array binding signal (z-score) [25]: 2.8 | glycan array binding signal (z-score) [26]: -1.17 | glycan array binding signal (z-score) [27]: -0.868 | glycan array binding signal (z-score) [28]: 3.99 | glycan array binding signal (z-score) [29]: -0.623 | glycan array binding signal (z-score) [30]: -0.266 | glycan array binding signal (z-score) [31]: -0.267 | glycan array binding signal (z-score) [32]: -0.65 | glycan array binding signal (z-score) [33]: -1.16 | glycan array binding signal (z-score) [34]: -0.568 | glycan array binding signal (z-score) [35]: 1.05 | glycan array binding signal (z-score) [36]: 0.207 | glycan array binding signal (z-score) [37]: -0.719 | glycan array binding signal (z-score) [38]: -1.28 | glycan array binding signal (z-score) [39]: -1.14 | glycan array binding signal (z-score) [40]: 3.17 | glycan array binding signal (z-score) [41]: 2.77 | glycan array binding signal (z-score) [42]: 0.03 | glycan array binding signal (z-score) [43]: -1.55 | glycan array binding signal (z-score) [44]: -0.467 | glycan array binding signal (z-score) [45]: -0.183 | glycan array binding signal (z-score) [46]: 0.265 | glycan array binding signal (z-score) [47]: 0.105 | glycan array binding signal (z-score) [48]: 0.028 | glycan array binding signal (z-score) [49]: -0.129
